Experimental data taken from PubChem BioAssay (NCATS).
Records with an inconclusive call do not appear. Where a call stands in place of a potency, no number is given. The source made the active and inactive calls. Unless noted, the call rests on the fitted dose curve; in most records, active means well fitted curve in the direction sought with a large enough effect; inconclusive means small, poorly fitted or top-dose-only effect, or another doubt; inactive means no such curve, though single readings can be large; an effect the other way counts as inactive or inconclusive.

Key:
[1] = Cytotoxicity counterscreen for NFkB agonists and antagonists (AID 624476); settings: NFkB reporter cell line viability counterscreen; series mostly up to 46.1 µM;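 further: cells exposed to compound for 48 hours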; further: potency means the concentration at half of the fitted maximal effect
[2] = qHTS Assay for Identification of Small Molecule Agonists for NFkB Signaling Pathway. (AID 624478); settings: NFkB pathway reporter cell assay, agonist mode, cells co-stimulated with 10 pM TNF alpha; series mostly up to 46.1 µM;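 further: compounds tested together with TNF alpha at its EC50 of 10 pM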
Summary of the method: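 Activators were sought in reporter cells stimulated at the TNF alpha EC50 (10 pM final). Compound and cytokine were co-incubated 5 hours at 37 C before beta-lactamase substrate detection by dual-emission fluorescence.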

[3] = qHTS Assay for Identification of Small Molecule Antagonists for NFkB Signaling Pathway. (AID 624479; calls by dose curve; further: potency means the concentration at half of the fitted maximal effect); settings: NFkB pathway reporter cell assay, antagonist mode; series mostly up to 38.3 µM
[4] = S16 Schwann cell PMP22 intronic element firefly luciferase assay (AID 624032); settings: S16 rat Schwann cells, PMP22 element FLuc, 24 h; series mostly up to 57.5 µM; further: nearly all actives have a fitted effect of over 30% in size; further: potency means the concentration at half of the fitted maximal effect
Summary of the method: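 Rat S16 Schwann cells stably carrying firefly luciferase driven by a PMP22 intronic element, in 10% FBS, treated 24 h at 37 C. ONE-Glo luminescence normalized to PTC124 control and DMSO (0%); curves classed by r2, magnitude and activity.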

[5] = S16 Schwann cell PMP22 intronic element beta-lactamase assay (AID 624044; calls by dose curve; further: nearly all actives have a fitted effect of over 15% in size; further: potency means the concentration at half of the fitted maximal effect); settings: S16 rat Schwann cells, PMP22 element beta-lactamase FRET, 24 h; series mostly up to 38.3 µM
Summary of the method: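 Beta-lactamase reporter under a PMP22 intronic regulatory element in stable S16 rat Schwann cells; 24 h compound exposure. 460 nm blue signal normalized between DMSO (0%) and potassium clavulanate, with 535 nm FRET tracking viability; curves classed by r2 and response.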

[6] = target: Glutaminase kidney isoform, mitochondrial (Homo sapiens) (UniProt O94925); test: qHTS for Inhibitors of Glutaminase (GLS): LOPAC Validation (AID 624146); settings: glutaminase enzyme activity inhibition; series mostly up to 46.1 µM;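 further: glutamate product detected by oxidase and peroxidase coupled Amplex red fluorescence gain; nearly all actives have a fitted effect of over 60% in size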
Summary of the method: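 hKGA in 45 mM KH2PO4 (pH 8.2), 0.02% Tween-20 with compound, then 1mM L-Glutamine (stock as added) plus glutamate oxidase/HRP/Amplex red coupling mix. Fluorescence read initially and after 30 min at RT; signal change reflects glutamate formation.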

[7] = qHTS of Trypanosoma Brucei Inhibitors: LOPAC Validation (AID 624147); settings: purified enzyme assay, luminescence, 45 min; series mostly up to 57.5 µM
Summary of the method: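 TbPYK + substrate in 50 mM TEA pH 7.2, 100 mM KCl, 10 mM MgCl2, 0.05% BSA, 0.01% Tween-20; cpd pinned; ADP 130 uM final; 45 min RT; Kinase-Glo Plus 10 min; luminescence endpoint.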

[8] = target: Glucagon-like peptide 1 receptor (Homo sapiens) (UniProt P43220); test: qHTS of GLP-1 Receptor Agonists: LOPAC Validation (AID 624148); settings: GLP-1R agonist cell assay; series mostly up to 46.1 µM;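 further: higher luminescence signal means agonism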
Summary of the method: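 HEK293 cells stably co-expressing GLP-1R and a cAMP-responsive luciferase reporter, plated 12 hours before compound, then incubated 4-6 hr at 37 deg C. Luminescence read 12 min after detection reagent.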

[9] = qHTS of Nrf2 Activators: LOPAC Validation (AID 624149); settings: Nrf2/ARE reporter cell assay; series mostly up to 46.1 µM
Summary of the method: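 Cells (AREc32_Fluc) are plated at 1000 per well in OPTI-MEM containing 5% FBS and left overnight. Compounds are pinned in and incubated 24 hr at 37 deg C, and firefly luciferase is detected with Steady-Glo.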

[10] = HTS Assay for Allosteric Antagonists of the Human D2 Dopamine Receptor: Hit Validation in HTRF (AID 624455); settings: Cells stably expressing D1 dopamine receptor, inhibition mode; series mostly up to 46.1 µM;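 further: stable D1 dopamine receptor cell line scored for blocking the D1 response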
Summary of the method: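 Inhibition of the D1-mediated response is measured by HTRF in cells that stably express the D1 dopamine receptor. Compounds reaching this step are hits from calcium-flux antagonism testing at EC80 dopamine in inducible Hek293 Trex D2 cells.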

Chain of Glucagon-like peptide 1 receptor (Homo sapiens) (P43220 whole entry, looked up): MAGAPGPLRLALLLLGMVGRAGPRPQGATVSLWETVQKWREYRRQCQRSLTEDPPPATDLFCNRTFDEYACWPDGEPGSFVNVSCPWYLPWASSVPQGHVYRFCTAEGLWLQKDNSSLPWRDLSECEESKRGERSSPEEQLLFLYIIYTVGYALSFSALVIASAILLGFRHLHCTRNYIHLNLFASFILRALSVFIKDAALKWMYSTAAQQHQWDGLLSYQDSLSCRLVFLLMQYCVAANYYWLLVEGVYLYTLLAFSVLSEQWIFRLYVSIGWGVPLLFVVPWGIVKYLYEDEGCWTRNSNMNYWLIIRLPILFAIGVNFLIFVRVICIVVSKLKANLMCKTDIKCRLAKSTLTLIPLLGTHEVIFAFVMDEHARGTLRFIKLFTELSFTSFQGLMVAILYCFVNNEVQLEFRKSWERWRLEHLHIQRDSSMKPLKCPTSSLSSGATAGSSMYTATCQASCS
Chain of Glutaminase kidney isoform, mitochondrial (Homo sapiens) (O94925 whole entry, looked up, canonical isoform): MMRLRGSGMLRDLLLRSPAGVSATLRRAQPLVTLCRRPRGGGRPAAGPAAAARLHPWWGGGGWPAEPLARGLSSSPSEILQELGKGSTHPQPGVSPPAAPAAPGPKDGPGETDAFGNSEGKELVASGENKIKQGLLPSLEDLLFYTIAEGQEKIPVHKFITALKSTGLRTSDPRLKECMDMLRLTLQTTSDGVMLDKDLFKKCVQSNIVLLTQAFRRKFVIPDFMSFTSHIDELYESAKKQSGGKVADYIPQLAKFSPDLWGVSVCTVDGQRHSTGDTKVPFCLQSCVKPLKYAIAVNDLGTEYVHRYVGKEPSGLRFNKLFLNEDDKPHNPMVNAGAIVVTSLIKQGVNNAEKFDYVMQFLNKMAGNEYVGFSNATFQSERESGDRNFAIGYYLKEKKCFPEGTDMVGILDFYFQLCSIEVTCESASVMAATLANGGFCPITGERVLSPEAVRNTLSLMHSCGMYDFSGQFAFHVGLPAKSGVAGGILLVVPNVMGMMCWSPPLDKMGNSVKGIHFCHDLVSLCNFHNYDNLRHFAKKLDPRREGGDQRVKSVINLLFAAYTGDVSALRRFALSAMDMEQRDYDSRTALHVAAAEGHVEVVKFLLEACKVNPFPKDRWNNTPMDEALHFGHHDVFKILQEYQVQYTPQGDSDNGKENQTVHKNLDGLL

COc1ccc2c(c1)CC[C@H]1[C@@H]2CC[C@]2(C)[C@@H](NCCCCCCN3C(=O)C=CC3=O)CC[C@H]12
Potency [1]: inactive
outcome [2]: inactive
Potency [3]: inactive

COc1cc2c(cc1OC)CC(=O)N(CCCN(C)C[C@H]1Cc3cc(OC)c(OC)cc31)CC2
Potency [4]: inactive
Potency [1]: inactive
outcome [2]: inactive
Potency [3]: inactive

COc1c(C)c2c(c(O)c1CC=C(C)CCC(=O)OCCN1CCOCC1)C(=O)OC2
Potency [4]: 5.1 µM (active)
Potency [5]: 2.82 µM (active)

NCC1CCC(C(=O)O)CC1 (stereo not drawn)
Potency [4]: inactive
Potency [5]: inactive

C[C@H]1O[C@@H](n2cc(F)c(=O)[nH]c2=O)[C@H](O)[C@H]1O
outcome [6]: inactive
outcome [7]: inactive
outcome [8]: inactive
outcome [9]: inactive
outcome [10]: inactive

Cc1csc(-c2nnc(Nc3ccc(Oc4ncccc4-c4ccnc(N)n4)cc3)c3ccccc23)c1
Potency [1]: inactive
outcome [2]: inactive
Potency [3]: 1.06 µM (active)

O=C(O)Cc1cccc(OCCCN(Cc2cccc(C(F)(F)F)c2Cl)CC(c2ccccc2)c2ccccc2)c1
Potency [1]: 26.4 µM (active)

COc1nc(C)cnc1NS(=O)(=O)c1cccnc1-c1ccc(-c2nnco2)cc1
Potency [1]: inactive
outcome [2]: inactive
Potency [3]: inactive

CN(C)CCN(C)C(=O)c1ccc(NC(=O)Nc2ccc(-c3nc(N4CCOCC4)c4ccn(CC(F)(F)F)c4n3)cc2)cc1
Potency [1]: 4.18 µM (active)
outcome [2]: inactive

Fc1ccc(C(c2ccc(F)cc2)N2CCN(CC=Cc3ccccc3)CC2)cc1
Potency [5]: inactive

CC(C)CN(C[C@@H](O)[C@H](Cc1ccccc1)NC(=O)O[C@H]1CO[C@H]2OCC[C@H]21)S(=O)(=O)c1ccc(N)cc1
Potency [4]: inactive

C=CCc1cccc(C=NNC(=O)CN2CCN(Cc3ccccc3)CC2)c1O
outcome [6]: inactive
outcome [7]: inactive
outcome [8]: inactive
outcome [9]: inactive
outcome [10]: inactive

CS(=O)(=O)c1ccc(C2=C(c3ccccc3)C(=O)OC2)cc1
Potency [4]: inactive
Potency [5]: inactive

Cc1ccc(C(=O)N(CCCN)[C@@H](c2nc3cc(Cl)ccc3c(=O)n2Cc2ccccc2)C(C)C)cc1
Potency [1]: 23.5 µM (active)
outcome [2]: inactive

O=C(Nc1ccc(OC(F)(F)F)cc1)c1sccc1NCc1ccnc2ccccc12
Potency [1]: 33.2 µM (active)
outcome [2]: inactive

O=C1C(CCC(O)c2ccc(F)cc2)C(c2ccc(O)cc2)N1c1ccc(F)cc1 (stereo not drawn)
Potency [5]: inactive
Potency [1]: inactive
outcome [2]: inactive
Potency [3]: inactive

C[C@@H](O[C@H]1OCCN(Cc2n[nH]c(=O)[nH]2)[C@@H]1c1ccc(F)cc1)c1cc(C(F)(F)F)cc(C(F)(F)F)c1
Potency [1]: 29.6 µM (active)
outcome [2]: inactive
Potency [3]: 23.7 µM (active)

CC(C)C[C@H](NC(=O)c1cc2ccccc2s1)C(=O)N1CCN(C(=O)[C@H](CO)NS(=O)(=O)c2ccc(Cl)cc2Cl)CC1
Potency [1]: inactive
outcome [2]: inactive

N#Cc1c(N(CC(=O)O)CC(=O)O)sc(C(=O)O)c1CC(=O)O
Potency [4]: inactive
Potency [5]: inactive

N#CC(c1ccc(Cl)cc1)c1c(Cl)cc(-n2ncc(=O)[nH]c2=O)cc1Cl (stereo not drawn)
Potency [4]: inactive
Potency [5]: inactive

Clc1ccc(COC(Cn2ccnc2)c2ccc(Cl)cc2Cl)c(Cl)c1 (stereo not drawn)
Potency [4]: 8.7 µM (active)
Potency [5]: inactive

O=C(O)c1nc(=O)[nH]c(=O)[nH]1
Potency [4]: 16.1 µM (active)
Potency [5]: inactive

C=C1c2cccc(O)c2C(O)=C2C(=O)[C@@]3(O)C(O)=C(C(N)=O)C(=O)[C@@H](N(C)C)[C@@H]3[C@@H](O)[C@H]12
Potency [4]: inactive
Potency [5]: inactive

CCOC(=O)[C@@H](N)CCC(=O)N[C@@H](CSCc1ccccc1)C(=O)N[C@@H](C(=O)OCC)c1ccccc1
Potency [1]: inactive

COc1ccnc(CS(=O)c2nc3ccc(OC(F)F)cc3[nH]2)c1OC (stereo not drawn)
Potency [4]: inactive
Potency [5]: inactive

CCNC(=O)c1noc(-c2cc(C(C)C)c(O)cc2O)c1-c1ccc(CN2CCOCC2)cc1
Potency [1]: inactive
outcome [2]: inactive
Potency [3]: 0.0009 µM (active)

COc1cccc(OC)c1-c1cc(C(=O)NC2(C(=O)O)C3CC4CC(C3)CC2C4)nn1-c1ccnc2cc(Cl)ccc12 (stereo not drawn)
Potency [1]: 14.8 µM (active)
outcome [2]: inactive
Potency [3]: 16.8 µM (active)

Cc1cc2nc3c(=O)[nH]c(=O)nc-3n(CC(O)C(O)C(O)CO)c2cc1C (stereo not drawn)
Potency [5]: inactive

CN1CC(=O)N2C(Cc3c([nH]c4ccccc34)[C@H]2c2ccc3c(c2)OCO3)C1=O (stereo partly drawn)
Potency [5]: inactive

CN1CCN2c3ncccc3Cc3ccccc3C2C1 (stereo not drawn)
Potency [4]: inactive
Potency [5]: inactive

CCCCOCCOc1nc(-c2ccc(C(=O)O)c(F)c2)sc1C
Potency [1]: inactive
outcome [2]: inactive
Potency [3]: inactive

COc1c(C)cnc(Cn2cnc3c(Cl)nc(N)nc32)c1C
Potency [1]: inactive
outcome [2]: inactive
Potency [3]: 0.0211 µM (active)

Cc1cccc(Nc2nc(N[C@@H]3CCCC[C@H]3N)ncc2C(N)=O)c1
Potency [1]: inactive
outcome [2]: inactive
